Inconclusive results are not listed. The source made the active and inactive calls. Rule for the calls: active = hit-call score of the fitted dose curve at least 0.9, where 1 is the maximum; inconclusive = response in the unintended direction; inactive = score below 0.9.
target: human Lymphocyte-cell Factor Kinase (Lck), LCK (gene 3932) (UniProt P06239); assay: NVS_ENZ_hLck: NovaScreen (NVS) Enzymatic Assay for human Lymphocyte-cell Factor Kinase (Lck)
Protocol: NVS_ENZ_hLck is a biochemical, single-readout assay that uses extracted gene-proteins in a cell-free assay. Measurements were taken 1 hour after chemical dosing in a 384-well plate.NVS_ENZ_hLck is one of one assay component(s) measured or calculated from the NVS_ENZ_hLck assay. It is designed to make measurements of enzyme activity, a form of enzyme reporter, as detected with fluorescence intensity signals by Fluorescence and electrophoretic mobility shift technology.Data from the assay component NVS_ENZ_hLck was analyzed into 1 assay endpoint. This assay endpoint, NVS_ENZ_hLck, was analyzed in the positive analysis fitting direction relative to DMSO as the negative control and baseline of activity. Using a type of enzyme reporter, loss-of-signal activity can be used to understand changes in the enzymatic activity as they relate to the gene LCK. Furthermore, this assay endpoint can be referred to as a primary readout, because this assay has produced […] where this one serves a enzymatic activity function. To generalize the intended target to other relatable targets, this assay endpoint is annotated to the kinase intended target family, where the subfamily is non-receptor tyrosine kinase.
Binding assays used specific radioligands (tritiated, iodinated) with non-radioactive competitive displacement ligands in agonist or antagonist protocols (as indicated) and various reference compounds and inhibitors to titrate specific binding to receptors and transporters. Most enzyme assays (CYPs, kinases, phosphatases, proteases, HDACs) used recombinant protein and specific substrates (fluorescence mostly, some colorimetric and radioactive) and inhibitors, followed by a biochemical separation of substrate and product. All assays for the biochemical HTS were initially run in duplicate at a single concentration (10 uM for CYP450 assays and 25 uM for all others). Assay-chemical combinations meeting a pre-defined threshold (e.g., 30% inhibition and other criteria defined below) were then run in singleton concentration-response format with maximum concentration of 20 uM for CYPs and 50 uM for all others. Each assay was run with positive and negative controls, and concurrent controls on every plate. The follow-up (secondary) screen tested active chemical-pairs in concentration series, as well as a few additional assays not tested in the primary screen, some selected negative inactives, and several cases re-run in the concentration series for confirmatory purposes.

Chain of human Lymphocyte-cell Factor Kinase (Lck), LCK (gene 3932) (P06239 whole entry, looked up): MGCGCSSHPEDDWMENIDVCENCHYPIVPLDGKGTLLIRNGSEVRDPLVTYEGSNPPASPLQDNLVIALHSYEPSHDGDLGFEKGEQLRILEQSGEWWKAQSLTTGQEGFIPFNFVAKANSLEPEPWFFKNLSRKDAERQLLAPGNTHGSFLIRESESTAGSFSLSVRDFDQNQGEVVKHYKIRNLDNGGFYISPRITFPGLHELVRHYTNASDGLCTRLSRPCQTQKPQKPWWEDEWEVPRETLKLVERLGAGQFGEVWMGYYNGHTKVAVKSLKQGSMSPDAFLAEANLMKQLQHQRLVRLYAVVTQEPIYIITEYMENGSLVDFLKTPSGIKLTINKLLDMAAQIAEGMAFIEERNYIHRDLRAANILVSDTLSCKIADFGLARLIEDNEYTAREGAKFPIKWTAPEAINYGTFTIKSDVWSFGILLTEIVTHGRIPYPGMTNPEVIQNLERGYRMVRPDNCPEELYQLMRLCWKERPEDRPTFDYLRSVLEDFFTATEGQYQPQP

Row | Compound | outcome | AC50
1 | S=C([S-])NCCNC(=S)[S-].[Mn+2] | inactive | 
2 | c1ccc2[nH]c(-c3cscn3)nc2c1 | inactive | 
3 | O=C(Nc1ccc([N+](=O)[O-])cc1Cl)c1cc(Cl)ccc1O | inactive | 
4 | c1ccc(Nc2ccccc2)cc1 |  | 10.6 µM (active)

— PubChem BioAssay AID2283170 (EPA ToxCast)
